In PubChem BioAssay (NCATS):
Inconclusive results are not listed. Active and inactive are the calls of the source. Calls come from the whole dose curve; as a rule, active = well fitted curve in the direction sought with a large enough effect; inconclusive = small, poorly fitted or top-dose-only effect, or another doubt; inactive = no such curve, though single readings can be large; an effect the other way counts as inactive or inconclusive.

Columns and labels:
[1] = Quantitative High-Throughput drug screen in 47 multiple myeloma cell lines against the NCATS MIPE library collection: AMO1_DSMZ cell viability assay (AID 1918927; note: nearly all actives have a fitted effect of over 30% in size); settings: AMO1 myeloma cells viability, CellTiter-Glo ATP luminescence, 48 h; series mostly up to 45.8 µM
How it was run: (§1)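 Myeloma cells (500 per well) were exposed to MIPE 4.0 compounds by pin transfer and incubated 48 hours at 37C, 5% CO2. Viability was read as ATP by CellTiter-Glo luminescence, normalised to DMSO (100%) and media-only (0%) wells.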

[2] = Quantitative High-Throughput drug screen in 47 multiple myeloma cell lines against the NCATS MIPE library collection: ARP1_JJKsccF8 cell viability assay (AID 1918928; note: nearly all actives have a fitted effect of over 40% in size); settings: ARP1 myeloma cells viability, CellTiter-Glo ATP, 48 h; series mostly up to 45.8 µM
How it was run: (§2)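 Myeloma cells, 500 per well, were exposed to MIPE 4.0 drugs by pin transfer for 48 h at 37 °C, 5% CO2. Viability was read as ATP luminescence with CellTiter-Glo, normalised to DMSO-only (100%) and medium-only (0%) wells.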

[3] = Quantitative High-Throughput drug screen in 47 multiple myeloma cell lines against the NCATS MIPE library collection: ARD_JJKsccE7 cell viability assay (AID 1918929); settings: ARD myeloma cell line viability, CellTiter-Glo, 48 h; series mostly up to 45.8 µM
How it was run: as §1

[4] = Quantitative High-Throughput drug screen in 47 multiple myeloma cell lines against the NCATS MIPE library collection: Karpas620_DSMZ cell viability assay (AID 1918959); settings: Karpas620 myeloma viability, CellTiter-Glo ATP luminescence, 48 h; series mostly up to 45.8 µM; note: nearly all actives have a fitted effect of over 30% in size
How it was run: (§3)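 Luminescent ATP measurement with CellTiter-Glo gives viability, scaled between DMSO-only wells (100%) and media-only wells (0%). Cells, 500 per well, faced library compounds for 48 hours at 37C.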

[5] = Quantitative High-Throughput drug screen in 47 multiple myeloma cell lines against the NCATS MIPE library collection: Karpas417_ECACC cell viability assay (AID 1918961); settings: Karpas417 myeloma viability, CellTiter-Glo ATP luminescence, 48 h; viability (% of DMSO): at 45.8 µM (top of the series) unless noted
How it was run: (§4)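 Steps: seed 500 cells per well; pin-transfer MIPE 4.0 library; incubate 48 h at 37C, 5% CO2, humidified; add CellTiter-Glo, 5 min room temperature; read luminescence.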

[6] = Quantitative High-Throughput drug screen in 47 multiple myeloma cell lines against the NCATS MIPE library collection: KHM11_PLB cell viability assay (AID 1918962); settings: KHM11 myeloma cell viability, CellTiter-Glo ATP luminescence, 48 h; series mostly up to 45.8 µM; note: nearly all actives have a fitted effect of over 35% in size
How it was run: as §3

[7] = Quantitative High-Throughput drug screen in 47 multiple myeloma cell lines against the NCATS MIPE library collection: INA6_PLB cell viability assay (AID 1918965; note: nearly all actives have a fitted effect of over 55% in size); settings: INA6 myeloma viability, CellTiter-Glo ATP luminescence, 48 h; series mostly up to 45.8 µM
How it was run: as §4

[8] = Quantitative High-Throughput drug screen in 47 multiple myeloma cell lines against the NCATS MIPE library collection: KMM1_JCRB cell viability assay (AID 1918960); settings: KMM1 myeloma viability, CellTiter-Glo ATP luminescence, 48 h; series mostly up to 45.8 µM; note: nearly all actives have a fitted effect of over 30% in size
How it was run: as §2

[9] = Quantitative High-Throughput drug screen in 47 multiple myeloma cell lines against the NCATS MIPE library collection: JIM3_ECACC cell viability assay (AID 1918963; note: nearly all actives have a fitted effect of over 35% in size); settings: JIM3 myeloma viability, CellTiter-Glo ATP, 48 h; series mostly up to 45.8 µM
How it was run: as §3

[10] = Quantitative High-Throughput drug screen in 47 multiple myeloma cell lines against the NCATS MIPE library collection: JIM1_ECACC cell viability assay (AID 1918964); settings: JIM1 myeloma viability, CellTiter-Glo ATP luminescence, 48 h; series mostly up to 45.8 µM
How it was run: as §1

Measured: Potency
Potency is the fitted concentration of half-maximal effect.

Cn1cnc2c(F)c(Nc3ccc(Br)cc3Cl)c(C(=O)NOCCO)cc21
active: [1] 0.833 µM | [3] 0.743 µM | [4] 0.235 µM | [5] 0.264 µM | [6] 0.0469 µM | [7] 0.526 µM
inactive: [2]

CO[C@@H]1[C@H](N(C)C(=O)c2ccccc2)C[C@H]2O[C@]1(C)n1c3ccccc3c3c4c(c5c6ccccc6n2c5c31)C(=O)NC4
active: [1] 0.833 µM | [2] 2.35 µM | [3] 1.05 µM | [4] 1.66 µM | [7] 0.132 µM

O=C(Nc1cccnc1)N1CCC(Cc2cccc(Oc3ccc(C(F)(F)F)cn3)c2)CC1
active: [1] 9.35 µM | [2] 18.7 µM | [3] 11.8 µM | [4] 14.8 µM | [7] 11.8 µM

CC(C)C[C@H](NC(=O)[C@@H](O)[C@H](N)Cc1ccccc1)C(=O)O
active: [2] 16.6 µM | [6] 20.9 µM | [9] 18.7 µM | [7] 20.9 µM
not listed: [5]
inactive: all other assays above

c1ccc([C@H]2CN3CCSC3=N2)cc1
inactive: [1] | [2] | [3] | [4] | [9]

Cc1cc(SCc2sc(-c3ccc(C(F)(F)F)cc3)nc2C)ccc1OCC(=O)O
inactive: [1] | [2] | [3] | [4] | [8]
active: [9] 18.7 µM | [7] 18.7 µM

CCOc1cc(N2CCC(O)CC2)ccc1Nc1ncc2c(n1)N(C)c1ccccc1C(=O)N2C
active: [1] 1.32 µM | [2] 10.5 µM | [3] 1.05 µM | [4] 0.332 µM | [8] 1.18 µM | [6] 0.935 µM | [9] 8.33 µM | [7] 2.64 µM

CC(c1cc2ccccc2s1)N(O)C(N)=O (stereo not given)
inactive: [1] | [2] | [3] | [10] | [7]

CCOC(=O)C1=C[C@]2(CC)CCCN3CCc4c(n1c1ccccc41)[C@@H]32
active: [1] 16.6 µM | [2] 20.9 µM | [4] 23.5 µM | [8] 20.9 µM | [6] 9.35 µM | [9] 11.8 µM | [10] 11.8 µM | [7] 8.33 µM

CNCc1ccc(-c2[nH]c3cc(F)cc4c3c2CCNC4=O)cc1
active: [1] 8.33 µM | [3] 5.9 µM | [7] 23.5 µM
inactive: [2] | [4]

Cc1cc(C=c2sc3nc4ccccc4n3c2=O)c(C)n1-c1ccccc1
active: [2] 6.62 µM | [6] 0.833 µM
inactive: [1] | [3] | [4] | [8] | [10]

NS(=O)(=O)c1cc2c(cc1Cl)NC=NS2(=O)=O
not listed: [5] | [6]
inactive: all other assays above

OC(CCN1CCCCC1)(c1ccccc1)C1CC2C=CC1C2 (stereo not given)
inactive: [1] | [2] | [4] | [8] | [10]

OCCn1cc(-c2cnc3nnn(Cc4ccc5ncccc5c4)c3n2)cn1
not listed: [5] | [6] | [8]
inactive: all other assays above

NNCCc1ccccc1
inactive: [3] | [6]
active: [1] 18.7 µM | [2] 20.9 µM | [4] 16.6 µM

COc1ccc(-c2ccc3c(N4CCOCC4)nc(N4C[C@@H](C)O[C@@H](C)C4)nc3n2)cc1CO
active: [1] 1.32 µM | [2] 0.264 µM | [3] 1.32 µM | [4] 1.05 µM | [6] 0.0935 µM | [10] 0.0332 µM | [7] 5.9 µM

CCOc1cc(C=C2C(=O)N(c3ccccc3)N=C2C)cc(Cl)c1OCC(=O)OC
inactive: [1]

O=C(O)[C@@H](c1ccc(OCc2ccc3ccccc3n2)cc1)C1CCCC1
not listed: [5] | [8] | [10]
inactive: all other assays above

CCOC(=O)N1CCC(=C2c3ccc(Cl)cc3CCc3cccnc32)CC1
active: [2] 20.9 µM | [3] 0.0017 µM
inactive: [1] | [8] | [9] | [10]

O=c1n(CCCN2CCN(c3cccc(Cl)c3)CC2)nc2ccccn12
not listed: [3] | [5] | [7]
inactive: all other assays above

NC[C@H](O)c1ccc(O)c(O)c1
not listed: [5] | [7]
inactive: all other assays above

CCN(c1ccccc1)c1cc(NC)[n+](C)c(C)n1
active: [1] 0.743 µM | [2] 23.5 µM | [3] 13.2 µM | [6] 0.235 µM
not listed: [5]
inactive: all other assays above

Nc1ccc(S(=O)(=O)Nc2ccnn2-c2ccccc2)cc1
inactive: [1] | [2] | [3] | [4] | [8] | [6]

CCCc1nc2c(C)cc(-c3nc4ccccc4n3C)cc2n1Cc1ccc(-c2ccccc2C(=O)O)cc1
active: [10] 0.0026 µM
not listed: [5] | [7] | [9]
inactive: all other assays above

CCCCNc1cc(C(=O)O)cc(S(N)(=O)=O)c1Oc1ccccc1
inactive: [1] | [2] | [4] | [8] | [9] | [7]

CC[C@H](Nc1ncnc2nc[nH]c12)c1nc2cccc(F)c2c(=O)n1-c1ccccc1
active: [2] 20.9 µM | [6] 4.69 µM | [9] 16.6 µM | [7] 13.2 µM
inactive: [1] | [4] | [8]

CCCC(CCC)C(=O)O
not listed: [5] | [8] | [9]
inactive: all other assays above

O=c1[nH]cnc2[nH]ncc12
inactive: [1] | [2] | [4] | [10]
active: [3] 23.5 µM

O=C(O)CCc1ccc(NCc2cccc(Oc3ccccc3)c2)cc1
not listed: [5] | [6] | [10]
inactive: all other assays above

CCOc1ccn(-c2ccc(F)cc2)c(=O)c1C(=O)Nc1ccc(Oc2ccnc(N)c2Cl)c(F)c1
inactive: [9]
active: [1] 18.7 µM | [2] 14.8 µM | [3] 18.7 µM

NC(=O)c1cnccn1
not listed: [5] | [6]
inactive: all other assays above

S=C(NCc1ccc2c(c1)OCO2)N1CCN(c2ncnc3c2oc2ccccc23)CC1
active: [1] 2.7 µM | [2] 3.03 µM | [3] 0.855 µM | [4] 2.41 µM | [6] 0.855 µM | [7] 1.08 µM

Cc1ccnc(NS(=O)(=O)c2ccc(NC(=O)Nc3ccc(S(=O)(=O)Nc4nccc(C)n4)cc3)cc2)n1
active: [1] 14.8 µM | [3] 23.5 µM | [4] 16.6 µM | [8] 14.8 µM | [10] 16.6 µM
inactive: [2]

CNC[C@H](O)c1cccc(O)c1
inactive: [1] | [2] | [3] | [7]
active: [8] 5.26 µM

C[C@@H]1CN(Cc2ccc(F)cc2)[C@@H](C)CN1C(=O)c1cc2c(C(=O)C(=O)N(C)C)cn(C)c2cc1Cl
active: [1] 29.6 µM | [3] 9.35 µM | [9] 13.2 µM | [7] 20.9 µM

Nc1cccc(S(=O)(=O)N2CCCN(S(=O)(=O)c3ccc4c(c3)OCCO4)CC2)c1
inactive: [3] | [4] | [8] | [7]
active: [1] 4.18 µM

Oc1ccc(C2CNCCc3c2cc(O)c(O)c3Cl)cc1 (stereo not given)
inactive: [1] | [3] | [4] | [9] | [10]

CCOc1ccc(Cc2cc([C@@H]3O[C@H](CO)[C@@H](O)[C@H](O)[C@@H]3O)ccc2Cl)cc1
active: [1] 14.8 µM
inactive: [2] | [7]

CCCc1nn(C)c2c(=O)[nH]c(-c3cc(S(=O)(=O)N4CCN(C)CC4)ccc3OCC)nc12
inactive: [1] | [3] | [8]

COc1cccc2cc(-c3nc(C4CCC(C(=O)O)CC4)n4ncnc(N)c34)[nH]c12 (stereo not given)
active: [1] 0.372 µM | [2] 0.662 µM | [4] 0.59 µM | [6] 0.118 µM | [7] 1.48 µM

Cc1ccc(-n2nc(C(C)(C)C)cc2NC(=O)Nc2ccc(OCCN3CCOCC3)c3ccccc23)cc1
active: [1] 18.7 µM | [4] 16.6 µM

N=c1nc(N2CCCCC2)cc(N)n1O
active: [7] 23.5 µM
not listed: [2] | [5] | [6]
inactive: all other assays above

C[C@]12CC[C@H](O)CC1=CC[C@@H]1[C@H]2CC[C@]2(C)C(c3cccnc3)=CC[C@H]12
inactive: [1] | [2] | [4] | [9]

NC(=O)C1CCCc2c1[nH]c1ccc(Cl)cc21 (stereo not given)
active: [1] 14.8 µM | [4] 18.7 µM | [6] 14.8 µM
inactive: [2] | [9]

COc1c(Cl)cc2c([nH]c3cnccc32)c1NC(=O)c1cccnc1C
active: [1] 5.26 µM | [3] 3.32 µM | [4] 18.7 µM | [6] 2.96 µM | [7] 2.96 µM
inactive: [9]

CC1(C)CNc2cc(NC(=O)c3cccnc3NCc3ccncc3)ccc21
inactive: [1] | [3] | [4] | [6]

NC(N)=NC(=O)c1nc(Cl)c(N)nc1N
active: [1] 14.8 µM | [7] 5.26 µM
inactive: [2] | [4] | [9]

O=c1[nH]c(-c2ccc(C(F)(F)F)cc2)nc2c1CSCC2
inactive: [1] | [3] | [4] | [9] | [10]

CC(C)(Sc1ccc(CCN(CCCCC2CCCCC2)C(=O)NC2CCCCC2)cc1)C(=O)O
inactive: [1] | [3] | [4] | [8] | [9]

OCCC#Cc1nc(-c2ccc(F)cc2)c(-c2ccncc2)n1CCCc1ccccc1
active: [1] 23.5 µM | [3] 16.6 µM | [4] 20.9 µM | [10] 13.2 µM | [7] 26.4 µM

O=C(NOC[C@H](O)CO)c1ccc(F)c(F)c1Nc1ccc(I)cc1F
active: [1] 3.72 µM | [4] 0.0469 µM | [8] 0.0187 µM | [6] 0.0132 µM | [9] 0.166 µM | [10] 1.66 µM | [7] 0.0332 µM
